The record followed here is PubChem BioAssay AID430 (Sanford-Burnham Center for Chemical Genomics, 2006).

Structures are written as SMILES. The whole screen tested about 63,000 compounds, of which about 1,100 (1.7%) were called active. Many of the other results were omitted from the sample, so actives are more common in it than they were. Entries with a potency or affinity are not part of this list. A number with no mark means an inactive call. Cut-off read from the data, not from the text of the source: active = cytotoxicity above about 50%; inactive = the rest.

The assay is described as follows: HPDE-C7 pancreatic duct cell viability loss – fluorescence, HTS (AID 430).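 Note: cells exposed to compound for 48 hours before viability readout; 0% = vehicle and 100% = reference cytotoxic drug.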 The following applies: HPDE-C7 pancreatic duct cells viability, at 10 µM, stronger effect = higher value.
Regarding `Cc1cc(NC(=O)COc2cccc3cccnc23)no1`, the cytotoxicity is 7.3%.
In the case of `COc1ccc(-n2c(Cc3cccn3C)nnc2SCC(=O)NC2CCCC2)cc1` it was -16%; in that of `COc1ccccc1N1CCN(c2cc(N3CCCC3)nc(C)n2)CC1`, 2.7%; in that of `CCCn1c(=O)c(C(=O)Nc2nnc(C)s2)c(O)c2ccccc21`, 75.2% (active).
In the case of `Cc1ccc2nc3ccc(N4CCCC4)nn3c(=O)c2c1`, the cytotoxicity is 4.6%.
Next, `Cc1ccc2cccc(S(=O)(=O)N3CCN(c4cccc(Cl)c4)CC3)c2n1`: 7%.
As to `O=C(Nc1nnc(-c2cccs2)o1)c1cccc(C(F)(F)F)c1`, the cytotoxicity was 78.7% (active).
For the molecule `COc1ccccc1NC(=O)N(Cc1ccco1)Cc1cc2cc(C)cc(C)c2[nH]c1=O`, the cytotoxicity is 59.5% (active).
With `CCOC(=O)CNC(=O)C(Cc1ccccc1)NS(=O)(=O)c1cccs1` (centres undefined), the cytotoxicity was 2.5%.
On to `CN(c1ccc(C(=O)NCc2ccco2)cc1)S(C)(=O)=O`, for which the cytotoxicity is 0.7%.
On to `Cn1c(Cn2nnc3ccccc32)nnc1SCC(=O)N1c2ccccc2Sc2ccccc21`, for which the cytotoxicity was -9.1%.
With `NC1=NC(c2ccc(F)cc2)n2c(nc3ccccc32)N1` (centres undefined), the cytotoxicity is -3.6%.
Take `COc1ccc(OCC(=O)Nc2ccc3c(c2)nc(CCN2CCOCC2)n3C)cc1`: the cytotoxicity was 10.7%.
In the case of `COc1ccc(S(=O)(=O)N(CC(N)=O)C2CCCCC2)cc1Cl` it was -13.6%.
As for `Cc1ccc(S(=O)(=O)Cn2nnnc2C(C(C)C)N2CCN(Cc3ccco3)CC2)cc1` (centres undefined), the cytotoxicity was -0.6%.
In the case of `Cc1ccc(-c2csc3ncnc(-n4nc(C)cc4N)c23)cc1` it was 0.5%; in that of `COc1cccc(CNC(=O)Cn2c(=O)oc3ccccc32)c1OC`, -4.3%.
As for `COC(=O)c1cc(Cc2ccc(N)c(C(=O)OC)c2)ccc1N`, the cytotoxicity is 1.9%.
Next, `N#Cc1ccccc1Cn1c(=O)n(Cc2ccc(C(=O)NCc3ccco3)cc2)c(=O)c2ccccc21`: 7.9%; `CC(C)CNc1nc(Oc2ccc(=O)n(C)n2)nc(N2CCOCC2)n1`: -7.6%.
As to `Nc1nnnn1/N=C/C=C/c1ccccc1`, the cytotoxicity was -7.1%.
For the molecule `Cc1ccc(CCNC(=O)c2nnn(-c3cc(C)cc(C)c3)c2N)cc1`, the cytotoxicity was 3.4%.
As to `O=c1[nH]nnc2c1sc1nc(N3CCOCC3)c3c(c12)CCCC3`, the cytotoxicity is 30.8%.
Regarding `CCOC(=O)c1oc2ccc(S(=O)(=O)n3nc(-c4ccc(OC)cc4)cc3N)cc2c1C`, the cytotoxicity is 54.2% (active).
For the molecule `Cc1ccc(C2(C(F)(F)F)NC(=O)N3CCN=C3S2)cc1` (centres undefined), the cytotoxicity is 81.6% (active).
In the case of `COc1ccc(C(O)C(CN2CCOCC2)c2ccccc2)cc1F` (centres undefined) it was -2.2%.
In the case of `CCSc1nnc(NC(=O)C(Cc2ccccc2)n2cccc2)s1` (centres undefined) it was -8.7%; in that of `CNS(=O)(=O)c1ccc(Oc2ccc(S(=O)(=O)NC)cc2)cc1`, 5%.
In the case of `Cn1cc(C(=O)NC2CCCCC2)c(=O)c2cc(S(=O)(=O)N3CCCC3)ccc21` it was 6.5%; in that of `O=C(c1ccco1)N(CCCN1CCOCC1)c1nc(-c2ccc(F)cc2)cs1`, 11.3%; in that of `Cc1cccc(C)c1NC1=NC(C)(C)N=C(N)N1`, 10.8%.
For `CCCCN(CC)S(=O)(=O)c1ccc(C(=O)Nc2nnc(-c3ccccc3Cl)o2)cc1`, the cytotoxicity is 59.8% (active).
In the case of `CCOC(=O)N1CCN(C(=O)c2cn(-c3ccc(C)c(C)c3)c(=O)c3ccccc23)CC1` it was -9.4%; in that of `O=C(CSc1nnc(NCc2ccccc2)s1)c1ccco1`, -4.8%.
In the case of `Cc1ccc2oc(=O)cc(CN3CCC(C)CC3)c2c1` it was 0.7%; in that of `Cc1cc(C)c2nc(NC3=NCN(CCN4CCOCC4)CN3)nc(C)c2c1`, -7.5%.
In the case of `CN(C)c1ccc(CN2CCCC(O)C2)cc1` (centres undefined) it was 0.6%; in that of `COC(=O)c1ccccc1NC(=O)Cn1c(-c2nonc2N)nc2ccccc21`, 47%; in that of `CCOC(=O)C1CCN(C(=O)Nc2ccccc2Cl)CC1`, 4%.
Turning to `Cc1c(/C=N/n2cnnc2)c2ccccc2n1CCOc1ccc(Cl)cc1`, the cytotoxicity was 15.9%.
As for `N#CCSc1nc2cc(C(=O)N3CCC(C(N)=O)CC3)ccc2c2nc3ccccc3n12`, the cytotoxicity is 75.7% (active).
With `COc1ccc(C2C(C(=O)NCCN3CCOCC3)c3ccccc3C(=O)N2C)cc1OC` (centres undefined), the cytotoxicity is -4.3%.
Regarding `CCOC(=O)N1CCN(C(=O)CSc2nnc(COc3ccc(Cl)cc3)o2)CC1`, the cytotoxicity was -20.5%.
For the molecule `Cc1cc(C)c2[nH]c(=O)c(CN(Cc3ccc4c(c3)OCO4)Cc3nnnn3C3CCCC3)cc2c1`, the cytotoxicity is 14.9%.
For the molecule `CSC1=NCCN1C(=O)c1cccs1`, the cytotoxicity is 2%.
In the case of `Cc1cc2c(c(=O)o1)C1(C(=O)N(C)c3ccccc31)C(C#N)=C(N)O2` (centres undefined), the cytotoxicity is -8.3%.
For the molecule `COC(=O)c1ccc(Oc2cc(C)nc(-n3nc(C)cc3C)n2)cc1`, the cytotoxicity was 54.2% (active).
Take `Cc1ccc(CCNC(=O)NC(C)(C)C)cc1`: the cytotoxicity was -6.5%.
As to `CCOC(=O)c1c(C)oc2c1c(C=NCC1CCCO1)c(O)c1ccccc12` (centres undefined), the cytotoxicity is -16.9%.
On to `O=C(Oc1cccc(Br)c1)c1cccnc1`, for which the cytotoxicity was -5%.
With `N#CC1=C(N)Oc2cc(N)ccc2C1C1CC=CCC1` (centres undefined), the cytotoxicity was 59.8% (active).
Consider `Oc1ccc2oc3c(c2c1/C=N/n1cnnc1)CCCC3`, for which the cytotoxicity was -15.1%.
For `Cc1onc(-c2ccccc2)c1C(=O)Nc1ccccc1N1CCOCC1`, the cytotoxicity was 4.9%.
As to `CCOC(=O)CSC1=C(C#N)C(c2ccco2)C(C(=O)OCc2ccccc2)=C(C)N1` (centres undefined), the cytotoxicity is 58.8% (active).
Next, `CCCc1cc(C(=O)Nc2sc(C(C)=O)c(C)c2C(=O)OCC)no1`: -5.5%.
`Cc1ccc(S(=O)(=O)Cc2ccc(C(=O)N3CCN(c4cc(C)ccc4C)CC3)o2)cc1`: the cytotoxicity was 17.5%.
Next, `CNc1ccccc1-c1nc2ccccc2n(C)c1=O`: 56.7% (active); `CCC(=O)Nc1ccc2c(c1)ncn2-c1ccccc1OC`: -35.6%; `N#Cc1c(NC(=O)CN2CCOCC2)oc(-c2ccccc2)c1-c1ccccc1`: -0.2%.
On to `CC(=O)N1CCN(CC(=O)Nc2c(Cl)cc(Cl)cc2Cl)CC1`, for which the cytotoxicity was 0%.
Consider `CC(=O)NC1(c2cccc(F)c2)CCN(C(=O)Nc2ccc(C#N)cc2)CC1`, for which the cytotoxicity is -15%.
With `CCOC(=O)c1sc2nc(NC(=O)C(C)(C)C)sc2c1C`, the cytotoxicity is 1.8%.
As for `CC(C)c1ccc(-c2nc(N3CCCCC3)[nH]c(=O)c2C#N)cc1`, the cytotoxicity was 24.7%.
Regarding `Cc1cc(NC(=O)c2ccccc2-c2ccccc2C(=O)O)no1`, the cytotoxicity is 5.8%.
In the case of `CC(C)(C)n1nnnc1C(c1ccc(C#N)cc1)N1CCCC2(CCCCC2)C1` (centres undefined) it was 2.3%.
In the case of `COc1ccc(CCC(C(O)C(F)(F)F)S(=O)c2ccccc2)cc1` (centres undefined), the cytotoxicity was -3.4%.
In the case of `O=c1c(-c2ccccc2)coc2c(CN3CCCC3)c(O)ccc12` it was 5.3%; in that of `CCOC(=O)c1sc2nc(NC(=O)C3CCCCC3)sc2c1C`, 66.7% (active).
As for `COc1cccc(NC(=O)CSC2=C(C#N)C(c3ccco3)C3=C(CCCC3=O)N2)c1` (centres undefined), the cytotoxicity was 22.1%.
In the case of `CC1(C)C(c2cccs2)=NC(c2ccccc2)N1O` (centres undefined) it was -25.9%; in that of `COC(=O)CSc1nc(-c2cccs2)ccc1C#N`, 29.9%.
As for `CCOc1ccc(CN(CCO)CCO)cc1C(=O)OC`, the cytotoxicity is -17%.
As for `Cc1nnc(C)n1/N=C/c1cc(Br)cc(Br)c1O`, the cytotoxicity is 79.9% (active).
In the case of `CCOC(=O)N1CCC(N(C(=O)Nc2ccccc2)C(C)CC)CC1` (centres undefined) it was -4.7%; in that of `CC1(C)Cc2c(C#N)c(N3CCN(C(=O)c4ccccc4)CC3)nc(-c3ccco3)c2CS1`, 11.4%.
Next, `CC1CCCCN1S(=O)(=O)c1ccc(NC(=O)c2cccc(-n3cnnn3)c2)cc1` (centres undefined): 30%; `O=C(Nc1cccnc1)c1cc(-c2cccs2)on1`: 14.1%; `Cc1cc(NC(=O)COC(=O)c2ccc(S(=O)(=O)N3CCCc4ccccc43)cc2)no1`: 58.6% (active).
Next, `COC(=O)c1ccc2c(c1)N(Cc1nc(-c3ccc(Cl)cc3)oc1C)C(=O)C1CCCN21` (centres undefined): -1.4%.
`COc1cc(/C=C/C2=NC(=O)C(C)(C)O2)ccc1O`: the cytotoxicity was 53.4% (active).
Take `CCCc1[nH]nc2c1C(c1ccc(OC)cc1OC)C(C#N)=C(N)O2` (centres undefined): the cytotoxicity was -5%.
Consider `COc1ccc(N2CC(O)=C(c3nc4ccccc4s3)C2=N)c(OC)c1`, for which the cytotoxicity was 20.6%.
With `Cc1cccc(Nc2nc(NCc3ccco3)nc(N3CCOCC3)n2)c1`, the cytotoxicity was 53% (active).
For the molecule `Cc1nc2ccccc2c(=O)n1NC(=O)c1ccc(F)cc1Cl`, the cytotoxicity was -0.2%.
In the case of `Cn1c(CNc2ccccc2)nc2ccccc21`, the cytotoxicity is -11.4%.
With `COc1ccc(C2(CNC(=O)c3ccc(Br)o3)CCOCC2)cc1`, the cytotoxicity was -0.2%.
For `N#CCSc1nc2cc(C(=O)N3CCCC3)ccc2c(=O)n1Cc1ccccc1`, the cytotoxicity was -0.6%.
Turning to `COc1ccc(CNC(=O)C(C#N)c2nc3ccccc3nc2N2CCN(C)CC2)cc1` (centres undefined), the cytotoxicity was 72% (active).
`Cc1onc(-c2ccccc2Cl)c1C(=O)N1CCN=C1SCc1cccnc1`: the cytotoxicity was -11.9%.
For `COc1ccc(C(C#N)Nc2ccccc2OC)cc1` (centres undefined), the cytotoxicity was -4.6%.
Next, `CCc1nnc(NC(=O)C2CCN(c3nccc(C)n3)CC2)s1`: -2.7%; `CC(C)Cc1nc(N2CCOCC2)c(C#N)c2c1CCC2`: 74.1% (active); `COc1cccc(C2=CC(c3ccc(N(C)C)cc3)n3ncnc3N2)c1` (centres undefined): -4.9%.
In the case of `[O-][N+]12CCN(CC1)c1ccccc12`, the cytotoxicity was -14.6%.
